Results on 5 molecules are retold here after PubChem BioAssay (NCATS).

SMILES strings stand for the structures. Inconclusive results are not listed. The source made the active and inactive calls. Unless noted, the call rests on the fitted dose curve; in most records, active means well fitted curve in either direction with a large enough effect (not every such curve was filed as active); inconclusive means small, poorly fitted or top-dose-only effect, or another doubt; inactive means flat fitted curve, though single readings scatter.

Assay [1] addresses Lysosomal acid glucosylceramidase (Homo sapiens) (UniProt P04062). In words: Glucocerebrosidase-p2 (AID 348; in the data active means potency below about 10 µM; further: potency means the concentration at half of the fitted maximal effect). The following applies: purified GBA, blue fluorogenic substrate, 40 min. The procedure, abridged:
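Normal human glucocerebrosidase (0.2 nM) with blue fluorogenic substrate (80 uM final) in citrate/phosphate pH 5.9 with 10mM sodium taurocholate, 0.01% tween-20; 40 min RT, NaOH/glycine stop; fluorescence Ex 365/Em 440; AC50 from a titration from 0.6 nM upwards.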

Assay [2] is described as follows: AP1 Signaling Pathway (AID 357).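 Further: ME-180 reporter cells stimulated with EGF at its EC50 level; on the % scale 0 is the no-effect control and ±100 the full control effect.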 The note with it: ME-180 AP-1-bla reporter, EGF-induced, beta-lactamase ratio, 5 h; at 7.69 µM (top of the series) unless noted. The procedure, abridged: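 Beta-lactamase reporter under AP-1 response element, ME-180 background. Stimulus: EC50 EGF. Compound exposure 5 h, 37 °C. Detection: CCF4, 2.5 h RT, 460/530 nm. Values: AC50 from titration.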

For assay [3], the target named is Cytochrome P450 1A2 (Homo sapiens) (UniProt P05177). Description: p450-cyp1a2 (AID 410; calls by dose curve; further: potency means the concentration at half of the fitted maximal effect). The note with it: recombinant CYP1A2, luciferin-ME demethylation, luminescence; series mostly up to 57 µM. The procedure, abridged: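 O-Demethylation of luciferin 6' methyl ether by human CYP1A2 is monitored as luciferase luminescence. Substrate sits at Km (100uM); enzyme is 20nM. Values are scaled to 57 uM furafylline as maximal inhibition.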

The nature of assay [4]: NFAT Signaling Pathway (AID 444).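 Further: carbachol stimulus at about its EC50 of 1 µM final; on the % scale 0 is the no-effect control and ±100 the full control effect.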 The following applies: Jurkat NFAT-bla M1, carbachol, beta-lactamase ratio, 5 h; at 7.69 µM (top of the series) unless noted. The procedure, abridged:
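Jurkat cells with NFAT-driven β-lactamase reporter and co-expressed M1 receptor, stimulated with carbachol (final 1 uM, ~EC50), compound titration, 5 h at 37 °C. CCF4 loaded 1 h at RT; 460/530 nm ratio gave %activity and AC50.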

Assay [5] can be described thus: Stat Signaling Pathway (AID 446).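 Further: ME-180 cervical cancer cells given 40 pM IL-6 alongside compound; SIE-controlled beta-lactamase reporter measured as 460/530 nm FRET emission ratio; on the % scale 0 is the no-effect control and ±100 the full control effect.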 The note with it: ME-180 SIE beta-lactamase reporter, IL-6 stimulated, 5 h; at 7.69 µM (top of the series) unless noted. The procedure, abridged:
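FRET read-out (405 nm excitation, 460/530 nm emission) of a beta-lactamase reporter under a STAT-inducible element in ME-180 cervical carcinoma cells. Cells with compound receive 40 pM IL-6 for 5 h. Values are normalised to AC90 stimulation and AC90 JAK-inhibitor controls.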

In assay [6] the target is Glucocorticoid receptor (Homo sapiens) (UniProt P04150). In words: GR-EFC Redistribution (AID 451; calls by dose curve; further: potency means the concentration at half of the fitted maximal effect). The following applies: CHO-K1 GR-EFC translocation, beta-gal luminescence, 2 h. The procedure, abridged: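 CHO-K1 cells expressing nuclear EA and GR-ED fragments of b-gal; compounds titrated up to 46 uM final, 2 h at 37 C. GR nuclear translocation read as complemented b-gal luminescence after 1 h RT detection.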

For assay [7], the target named is Mitogen-activated protein kinase 10 (Mus musculus) (UniProt Q61831). Description: JNK3 AlphaScreen Assay (AID 530).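 Further: kinase came from lysate of stimulated human HepG2 cells; signal reports phosphorylation of biotinylated GST-cJun 1-79 at Ser73 with 10 µM ATP; on the % scale 0 is the no-effect control and ±100 the full control effect.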 The following applies: JNK3 lysate, c-Jun phosphorylation; series mostly up to 57.1 µM. The procedure, abridged:
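Activity was read by AlphaScreen after JNK3-containing HepG2 lysate (cytokine pre-activated) phosphorylated biotinylated GST-cJun with 10 uM ATP at room temperature. Phospho-Ser73 cJun antibody with Protein-A acceptor beads provided detection.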
On the technique in general: Bead proximity is the source of the signal in Alpha formats.

Assay [8] deals with 3',5'-cyclic-AMP phosphodiesterase 4B (Homo sapiens) (UniProt Q07343). In words: qHTS Assay for Inhibitors of PDE-IV (AID 607; active means well fitted activation curve with a large enough effect in the main read-out, with a control signal flat, not every such curve was filed as active; further: % of control where 0% means no effect). The following applies: HEK293 ACTOne CNG channel cells, membrane potential fluorescence; series mostly up to 22.9 µM. The procedure, abridged: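 Cell-based read-out of cAMP via a modified cyclic nucleotide-gated channel and membrane potential dye (535/590 nm) in HEK293 cells expressing PDE4 endogenously. Compounds tested up to 22.9 uM final; 100 uM RO 20-1724 reference.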
On the technique in general: Quantitative high-throughput screening tests each substance at several concentrations.

Assay [9] concerns the target Cytochrome P450 3A4 (Homo sapiens) (UniProt P08684). In words: qHTS Assay for Inhibitors and Substrates of Cytochrome P450 3A4 (AID 884; active means well fitted curve in the direction sought with a large enough effect; an effect the other way counts as inactive or inconclusive; further: nearly all actives have a fitted effect of over 50% in size; further: potency means the concentration at half of the fitted maximal effect). The following applies: recombinant CYP3A4, Luciferin-PPXE luminescence; series mostly up to 57.1 µM. The procedure, abridged: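 Luminescent readout of luciferin produced by CYP3A4 (20 nM) dealkylation of Luciferin-PPXE, 25 uM (its KM). NADPH-driven reaction ran 60 min at RT after 10 min compound preincubation; data scaled to 57 uM ketoconazole as 100% inhibition.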

For assay [10] the target is unchanged. In words: qHTS Assay for Activators of Cytochrome P450 3A4 (AID 885; active means well fitted curve in the direction sought with a large enough effect; an effect the other way counts as inactive or inconclusive; further: nearly all actives have a fitted effect of over 65% in size; further: potency means the concentration at half of the fitted maximal effect). The following applies: recombinant CYP3A4, Luciferin-PPXE luminescence, 60 min; series mostly up to 57.1 µM. The procedure, abridged: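 Luminescent readout of luciferin formed from 25 uM Luciferin-PPXE (KM level) by 20 nM CYP3A4 in 200 mM KPO4, with 60 min NADPH-driven reaction at room temperature after 10 min compound exposure. Ketoconazole (57 uM) defined 100% inhibition.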

Assay [11] can be described thus: qHTS Assay for Lipid Storage Modulators (AID 1519; calls by dose curve). The following applies: Drosophila S3 cells, BODIPY lipid droplet/cell ratio, laser cytometry, cells loaded with oleic acid; for activity change, negative = inhibition: at 57.5 µM (top of the series). The procedure, abridged: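 Cells seeded at 5,000 per well were treated with compounds over a concentration series and loaded with oleic acid (400 uM, as added). Lipid droplet fluorescence (488 nm excitation, 500-530 nm channel) was read by laser-scanning cytometry and normalized to 20 uM Triacsin C.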

Assay [12] in a line: Primary qHTS for small molecule stabilizers of the endoplasmic reticulum resident proteome: Secreted ER Calcium Modulated Protein (SERCaMP) assay (AID 1508630; active means well fitted curve in the direction sought with a large enough effect; an effect the other way counts as inactive or inconclusive; further: on the % scale 0 is the no-effect control and ±100 the full control effect). The note with it: SH-SY5Y GLuc-SERCaMP (Gaussia luciferase released on ER calcium loss) secretion, thapsigargin, luminescence; series mostly up to 38.4 µM. The procedure, abridged: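 The SH-SY5Y reporter protocol was run at 3 concentrations up to 38.3 uM (primary) or 11 concentrations (follow-up): 16 h compound, 100 nM thapsigargin for 4 h, then extracellular luciferase luminescence.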

Assay [13] has as its target Cytochrome P450 2C9 (Homo sapiens) (UniProt P11712). Description: qHTS Assay for Inhibitors and Substrates of Cytochrome P450 2C9 (AID 883; active means well fitted curve in the direction sought with a large enough effect; an effect the other way counts as inactive or inconclusive; further: on the % scale 0 is the no-effect control and ±100 the full control effect; nearly all actives have a fitted effect of over 60% in size). The note with it: recombinant CYP2C9, luciferin-H luminescence, 60 min; series mostly up to 57.1 µM. The procedure, abridged:
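10nM CYP2C9 + 100uM Luciferin-H (=KM), 25mM KPO4; cpd 10 min 37C; NADPH regen, 60 min 37C; stop/detect with P450 Glo-Buffer 20 min; luminescence. Norm. to 57uM sulphaphenazole as full inhibition.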

A short description of assay [14]: qHTS Assay for Identification of Small Molecule Agonists for Hypoxia Response Element Signaling Pathway (AID 914; active means well fitted activation curve with a large enough effect in the signal ratio, with a control signal flat, not every such curve was filed as active; the % refers to the signal ratio; further: % of control where 0% means no effect). The note with it: ME-180 (cervical carcinoma) HRE-bla reporter, beta-lactamase ratio, CoCl2, 17 h; activation: stronger effect = higher value. The procedure, abridged: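 Read-out: CCF4 FRET ratio of 460nm to 530nm emission (excitation 405nm) after 2.5 hours at room temperature, taken from HRE-bla ME-180 cells that had been exposed to compound and EC50 CoCl2 for 17 hours.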

Setting [15] is: measured here: cell count channel max response.
Where [16] appears, read: measured here: lipid channel max response.

Sequence of Cytochrome P450 1A2 (Homo sapiens) (P05177 whole entry, looked up): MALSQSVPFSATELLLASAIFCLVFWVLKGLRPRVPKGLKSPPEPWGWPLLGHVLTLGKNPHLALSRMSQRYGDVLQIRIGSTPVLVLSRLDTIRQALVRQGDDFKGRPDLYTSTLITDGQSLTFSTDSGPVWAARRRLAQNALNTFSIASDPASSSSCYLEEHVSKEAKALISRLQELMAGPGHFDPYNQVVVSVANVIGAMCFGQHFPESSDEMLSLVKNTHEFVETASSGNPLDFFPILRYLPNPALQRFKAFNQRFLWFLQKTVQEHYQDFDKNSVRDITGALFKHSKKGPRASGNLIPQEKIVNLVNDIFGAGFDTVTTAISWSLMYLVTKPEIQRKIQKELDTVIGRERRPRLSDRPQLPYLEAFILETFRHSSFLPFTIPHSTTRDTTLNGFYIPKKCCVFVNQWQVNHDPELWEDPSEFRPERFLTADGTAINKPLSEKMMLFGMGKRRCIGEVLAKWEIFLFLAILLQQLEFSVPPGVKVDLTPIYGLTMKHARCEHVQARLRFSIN
Sequence of Lysosomal acid glucosylceramidase (Homo sapiens) (P04062 whole entry, looked up): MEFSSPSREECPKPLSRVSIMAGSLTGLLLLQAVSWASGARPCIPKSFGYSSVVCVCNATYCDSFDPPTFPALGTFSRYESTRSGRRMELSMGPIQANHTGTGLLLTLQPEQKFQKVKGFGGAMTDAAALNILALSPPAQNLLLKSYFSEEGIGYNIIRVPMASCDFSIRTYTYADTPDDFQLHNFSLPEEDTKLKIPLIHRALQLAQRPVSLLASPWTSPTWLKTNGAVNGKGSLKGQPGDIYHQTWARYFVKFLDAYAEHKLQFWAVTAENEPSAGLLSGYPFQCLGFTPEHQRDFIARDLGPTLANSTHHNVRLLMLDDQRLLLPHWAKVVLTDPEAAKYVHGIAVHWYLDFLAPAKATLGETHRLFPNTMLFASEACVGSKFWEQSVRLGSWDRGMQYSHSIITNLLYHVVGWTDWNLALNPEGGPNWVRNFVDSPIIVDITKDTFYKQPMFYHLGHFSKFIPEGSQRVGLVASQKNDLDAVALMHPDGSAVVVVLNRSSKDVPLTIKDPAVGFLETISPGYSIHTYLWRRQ
Sequence of Cytochrome P450 3A4 (Homo sapiens) (P08684 whole entry, looked up): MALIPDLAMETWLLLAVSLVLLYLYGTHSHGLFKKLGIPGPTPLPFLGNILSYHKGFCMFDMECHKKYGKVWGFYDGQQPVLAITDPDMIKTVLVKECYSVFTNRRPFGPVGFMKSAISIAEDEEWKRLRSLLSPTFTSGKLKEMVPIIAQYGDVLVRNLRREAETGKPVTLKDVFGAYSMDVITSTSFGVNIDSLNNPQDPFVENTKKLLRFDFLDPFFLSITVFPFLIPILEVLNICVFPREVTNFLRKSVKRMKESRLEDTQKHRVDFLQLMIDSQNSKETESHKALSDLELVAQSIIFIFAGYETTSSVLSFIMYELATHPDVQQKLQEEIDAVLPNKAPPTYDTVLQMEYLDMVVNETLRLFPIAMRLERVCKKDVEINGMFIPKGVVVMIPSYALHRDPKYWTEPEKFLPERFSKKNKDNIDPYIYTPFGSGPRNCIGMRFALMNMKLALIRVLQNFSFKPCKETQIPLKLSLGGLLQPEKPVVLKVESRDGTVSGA
Sequence of Glucocorticoid receptor (Homo sapiens) (P04150 whole entry, looked up, the tested form may be a part): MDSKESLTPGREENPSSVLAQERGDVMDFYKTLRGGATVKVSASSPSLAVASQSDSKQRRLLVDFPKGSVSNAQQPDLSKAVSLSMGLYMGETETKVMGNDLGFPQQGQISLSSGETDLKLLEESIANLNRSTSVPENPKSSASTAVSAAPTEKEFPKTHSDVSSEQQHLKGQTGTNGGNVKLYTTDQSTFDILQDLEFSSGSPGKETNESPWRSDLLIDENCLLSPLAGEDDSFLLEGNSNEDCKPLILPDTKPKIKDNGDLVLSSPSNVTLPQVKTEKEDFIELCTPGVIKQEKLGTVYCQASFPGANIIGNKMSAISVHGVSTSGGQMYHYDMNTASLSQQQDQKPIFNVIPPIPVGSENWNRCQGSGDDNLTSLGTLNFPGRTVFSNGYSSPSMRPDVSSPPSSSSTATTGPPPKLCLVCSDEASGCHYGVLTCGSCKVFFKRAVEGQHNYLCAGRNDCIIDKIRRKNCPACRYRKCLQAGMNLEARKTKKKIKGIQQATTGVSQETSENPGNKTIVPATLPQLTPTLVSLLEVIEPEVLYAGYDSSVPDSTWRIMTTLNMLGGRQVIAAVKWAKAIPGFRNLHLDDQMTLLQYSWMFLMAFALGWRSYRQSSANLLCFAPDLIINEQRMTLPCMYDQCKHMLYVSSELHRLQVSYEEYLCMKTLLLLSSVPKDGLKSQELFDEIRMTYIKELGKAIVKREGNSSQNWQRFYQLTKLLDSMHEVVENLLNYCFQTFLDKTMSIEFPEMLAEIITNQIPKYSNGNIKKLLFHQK
Sequence of 3',5'-cyclic-AMP phosphodiesterase 4B (Homo sapiens) (Q07343 whole entry, looked up): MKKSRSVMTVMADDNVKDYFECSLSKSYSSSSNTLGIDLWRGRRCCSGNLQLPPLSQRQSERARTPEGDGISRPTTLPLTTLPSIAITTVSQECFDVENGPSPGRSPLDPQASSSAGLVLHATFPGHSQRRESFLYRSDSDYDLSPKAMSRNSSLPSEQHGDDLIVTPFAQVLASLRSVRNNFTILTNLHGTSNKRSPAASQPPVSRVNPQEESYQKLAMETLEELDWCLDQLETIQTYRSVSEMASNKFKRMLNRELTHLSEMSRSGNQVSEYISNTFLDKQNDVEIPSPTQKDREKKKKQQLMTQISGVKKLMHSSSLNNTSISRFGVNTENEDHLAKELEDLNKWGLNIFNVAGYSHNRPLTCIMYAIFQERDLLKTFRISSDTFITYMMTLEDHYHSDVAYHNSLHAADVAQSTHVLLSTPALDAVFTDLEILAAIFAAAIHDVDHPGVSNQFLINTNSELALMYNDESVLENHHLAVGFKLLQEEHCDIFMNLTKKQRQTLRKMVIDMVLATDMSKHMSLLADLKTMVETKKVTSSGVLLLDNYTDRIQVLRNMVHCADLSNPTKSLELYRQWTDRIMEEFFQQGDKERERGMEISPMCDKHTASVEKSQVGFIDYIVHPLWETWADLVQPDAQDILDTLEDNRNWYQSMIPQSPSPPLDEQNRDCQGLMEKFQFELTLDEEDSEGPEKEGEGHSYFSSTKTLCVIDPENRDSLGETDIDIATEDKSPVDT
Sequence of Cytochrome P450 2C9 (Homo sapiens) (P11712 whole entry, looked up): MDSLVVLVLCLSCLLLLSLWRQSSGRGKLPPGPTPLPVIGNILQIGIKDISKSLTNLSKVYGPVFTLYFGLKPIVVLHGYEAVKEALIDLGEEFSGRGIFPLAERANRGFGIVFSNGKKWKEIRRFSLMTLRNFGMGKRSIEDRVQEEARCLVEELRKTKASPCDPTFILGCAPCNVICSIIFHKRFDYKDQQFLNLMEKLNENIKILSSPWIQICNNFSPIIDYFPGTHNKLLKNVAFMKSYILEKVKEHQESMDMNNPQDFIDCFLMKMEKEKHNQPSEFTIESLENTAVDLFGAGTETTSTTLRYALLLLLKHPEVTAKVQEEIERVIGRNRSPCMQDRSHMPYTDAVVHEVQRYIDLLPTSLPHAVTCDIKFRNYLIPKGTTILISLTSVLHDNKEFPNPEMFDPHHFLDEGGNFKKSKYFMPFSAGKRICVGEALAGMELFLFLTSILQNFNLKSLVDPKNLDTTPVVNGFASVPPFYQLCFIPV

Consider `Cc1noc(C)c1C(=O)N1CCC[C@@]2(CCN(C(=O)Nc3cccc(F)c3)C2)C1`, for which the Potency was > 11.4 µM (inactive) in assay [1], > 46 µM (inactive) in assay [6] and 5.01 µM (active) in [9]. The figures for the activity change, negative = inhibition in [2], in assay [4] and in [11] were -2.75% (inactive), 9.58% (inactive) and 3.82% (inactive), respectively. The Potency result in assay [3], in [8], in [10] and in assay [12] was “inactive” in each case. In assay [5], the activity, negative = inhibition is 8.15% (inactive). In assay [7], the call was inactive. In addition, the max response amounted to 8.32% in assay [11] (setting [15]) and 13.6% in assay [11] (setting [16]).
Turning to `CC(=O)N1CCC2(CCCN(C(=O)Nc3cccc(F)c3)C2)CC1`, the Potency is > 11.4 µM (inactive) in assay [1] and > 46 µM (inactive) in assay [6]. Also, the results for the activity change, negative = inhibition in assay [2], in [4] and in [11] were -2.22% (inactive), 13.9% (inactive) and -0.823% (inactive), respectively. Besides, the Potency entry in [3], in assay [8], in [10] and in assay [12] was “inactive” each time. Also, in assay [5], the activity, negative = inhibition was -6.7% (inactive). Besides, the molecule was called inactive in [7]. For the same molecule, the values for the max response in assay [11] (setting [15]) and in assay [11] (setting [16]) were -12.4% and -13.5%, respectively.
As to `O=C(c1ccco1)N1CCC2(CC1)CN(c1ccc(-c3ccccc3)cc1)C2`, the Potency in assay [1] is > 11.4 µM (inactive); in assay [3], 1 µM (active); in [6], > 46 µM (inactive); in [10], 3.98 µM (active). Besides, the figures for the activity change, negative = inhibition in assay [2], in assay [4] and in assay [11] were -23.8% (inactive), -4.82% (inactive) and 2.85% (inactive), respectively. Moreover, in [5], the activity, negative = inhibition was -21.1% (inactive). Besides, in assay [7], the outcome was inactive. The Potency result in [8], in assay [9] and in assay [12] was “inactive” in each case. Moreover, the max response in assay [11] (setting [15]) was -15.3%; in assay [11] (setting [16]), -11.7%.
Consider `CC(C)NC(=O)N1CCC2(CC1)CCN(C(=O)c1cc(C(F)(F)F)cc(C(F)(F)F)c1)CC2`, for which the Potency was > 11.4 µM (inactive) in [1] and > 46 µM (inactive) in [6]. In addition, the activity change, negative = inhibition is -12% (inactive) in [2], 25.7% (inactive) in assay [4] and -0.11% (inactive) in [11]. Moreover, the Potency entry in assay [3], in assay [8], in assay [13] and in [12] was “inactive” in each case. Further, the activity, negative = inhibition in assay [5] was -9.32% (inactive). In addition, the molecule was classed as inactive in assay [7]. The activation in assay [14] is 9.62% (inactive). Also, the max response in assay [11] (setting [15]) was -8.79%; in assay [11] (setting [16]), -7.75%.
Consider `CS(=O)(=O)N1CCC2(CCCN(c3ccccn3)C2)CC1`, for which the Potency in [1] was > 11.4 µM (inactive); in assay [3] it was 25.1 µM (active); in assay [6], > 46 µM (inactive). For the same molecule, the values for the activity change, negative = inhibition in [2], in assay [4] and in assay [11] were -3.01% (inactive), 4.17% (inactive) and 2.39% (inactive), respectively. In addition, the activity, negative = inhibition in assay [5] is 7.37% (inactive). Also, in [7], the outcome was inactive. Moreover, the Potency entry in assay [8], in assay [10] and in assay [12] was “inactive” each time. In addition, the max response in [11] (setting [15]) was 5.95%; in assay [11] (setting [16]), 15.6%.
